This is part of a sample that, as a whole, favours compounds with a hit. Of some 79,000 tested, about 15% had one in any assay. Calls of active or inactive are those of the source. No stated cut-off is given here; in the data, active means growth inhibition above about 70%; inactive means the rest.
Tests used:
[1] = NCI Yeast Anticancer Drug Screen. Data for the sgs1 strain (AID 173);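 further: 0% = growth of vehicle-only control cultures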; settings: S. cerevisiae sgs1 mutant, stronger effect = higher value
Method in brief: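 Read-out: yeast growth inhibition relative to vehicle controls, following compound exposure of a strain with a defined DNA repair/cell cycle alteration.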

[2] = NCI Yeast Anticancer Drug Screen. Data for the mlh1 rad18 strain (AID 175); settings: S. cerevisiae mlh1 rad18 strain growth inhibition, stronger effect = higher value
Method in brief: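 Yeast w/ defined DNA-repair lesions; compound exposure; growth vs vehicle controls → % inhibition.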

[3] = NCI Yeast Anticancer Drug Screen. Data for the rad18 strain (AID 177); settings: S. cerevisiae rad18 mutant growth inhibition, stronger effect = higher value
Method in brief: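 Readout: growth inhibition vs vehicle controls. Cells: genetically altered yeast strain, DNA repair defect.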

[4] = NCI Yeast Anticancer Drug Screen. Data for the wt1 strain (AID 149);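 further: 0% = growth of vehicle-treated wt1 cultures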; settings: S. cerevisiae wt1 strain (SPY 50644) growth inhibition, stronger effect = higher value
Method in brief: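 wt1 yeast, compound-treated; % growth inhibition vs vehicle control.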

[5] = NCI Yeast Anticancer Drug Screen. Data for the rad50EPP+ strain (AID 151);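 further: 0% = growth of vehicle-treated control cultures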; settings: S. cerevisiae rad50 mutant strain, stronger effect = higher value
Method in brief: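 Growth inhibition read against vehicle controls in rad50EPP+ yeast, a strain altered in DNA damage repair, after compound exposure.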

[6] = NCI Yeast Anticancer Drug Screen. Data for the mgt1 strain (AID 153); settings: S. cerevisiae mgt1 mutant growth inhibition, stronger effect = higher value
Method in brief: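 mgt1 yeast grown with test compound; read-out is growth inhibition versus vehicle-treated cultures.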

[7] = NCI Yeast Anticancer Drug Screen. Data for the rad50 strain (AID 155);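 further: 0% = growth of vehicle-only cultures of the same strain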; settings: S. cerevisiae rad50 strain growth inhibition, stronger effect = higher value
Method in brief: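 Genetically altered yeast (DNA repair pathway); compound treatment; growth inhibition vs vehicle ctrl.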

[8] = NCI Yeast Anticancer Drug Screen. Data for the mec2-1 strain (AID 157); settings: S. cerevisiae mec2-1 strain, stronger effect = higher value
Method in brief: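 Yeast mec2-1 mutant treated with compound. Readout: growth inhibition vs vehicle controls.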

[9] = NCI Yeast Anticancer Drug Screen. Data for the rad14 strain (AID 159);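 further: 0% = growth of vehicle-treated control cultures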; settings: S. cerevisiae rad14 strain growth inhibition, stronger effect = higher value
Method in brief: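 Test compounds were applied to a repair-deficient yeast strain. Its growth was then compared with that of cultures given vehicle alone, and inhibition was expressed relative to those controls.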

[10] = NCI Yeast Anticancer Drug Screen. Data for the sgs1 mgt1 strain (AID 161);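 further: 0% = growth of cultures given vehicle only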; settings: S. cerevisiae sgs1 mgt1 strain, stronger effect = higher value
Method in brief: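 Genetically altered yeast, compound exposure, growth inhibition relative to vehicle.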

[11] = NCI Yeast Anticancer Drug Screen. Data for the CLN2oe strain (AID 163);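 further: 0% = growth of vehicle-only control cultures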; settings: S. cerevisiae CLN2oe strain, stronger effect = higher value
Method in brief: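 Read-out: yeast growth inhibition, expressed relative to vehicle-only controls. The strain bears an engineered cell-cycle alteration.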

[12] = NCI Yeast Anticancer Drug Screen. Data for the cln2 rad14 strain (AID 165);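 further: 0% = growth equal to vehicle treated cultures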; settings: S. cerevisiae cln2 rad14 strain, stronger effect = higher value
Method in brief: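 cln2 rad14 yeast strain; compound exposure; growth inhibition read vs vehicle controls.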

[13] = NCI Yeast Anticancer Drug Screen. Data for the bub3 strain (AID 167); settings: S. cerevisiae bub3 mutant strain, stronger effect = higher value
Method in brief: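 Yeast carrying a defined mutation is treated with each compound, and growth is compared with that of vehicle-exposed cells to give inhibition.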

[14] = NCI Yeast Anticancer Drug Screen. Data for the wt2 strain (AID 169);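 further: 0% = growth of vehicle-treated yeast cultures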; settings: S. cerevisiae wt2 strain growth inhibition, stronger effect = higher value
Method in brief: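 Read-out: growth inhibition versus vehicle-treated control cultures after compound exposure of the yeast strain.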

[15] = NCI Yeast Anticancer Drug Screen. Data for the mlh1 strain (AID 171);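 further: 0% = growth of vehicle-treated control cultures of the same strain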; settings: S. cerevisiae mlh1 strain growth inhibition, stronger effect = higher value
Method in brief: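 Read-out: growth inhibition versus vehicle controls. Strain: engineered yeast with a defined DNA repair or cell cycle defect, compound-treated.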

[16] = at 5.0 µM (retest, dose inferred, filed as 0.5)
[17] = at 50.0 µM (retest, dose inferred, filed as 5.0)

Measured: growth inhibition

Nc1cc(N)c(N=Nc2cccc3c(S(=O)(=O)O)cccc23)cc1N=Nc1cc([N+](=O)[O-])ccc1O
inactive: [1]; at 1.2 µM -7% | [1]; at 3.7 µM 24% | [1]; at 11.0 µM 19% | [1]; at 33.0 µM 34% | [1]; at 100.0 µM 59% | [2]; [16] 52% | [2]; [17] 48% | [2]; at 50.0 µM 65.7% | [3]; at 1.2 µM -13% | [3]; at 3.7 µM -28% | [3]; at 11.0 µM -23% | [3]; at 33.0 µM -16% | [3]; at 100.0 µM 36%

CCCCCCCCCCCCNC(C)=O
inactive: [4]; at 1.2 µM -6% | [4]; at 3.7 µM -6% | [4]; at 11.0 µM -8% | [4]; at 33.0 µM -7% | [4]; at 100.0 µM 9% | [5]; at 1.2 µM -2% | [5]; at 3.7 µM 1% | [5]; at 11.0 µM 7% | [5]; at 33.0 µM 14% | [5]; at 100.0 µM 26% | [6]; at 1.2 µM -2% | [6]; at 3.7 µM -6% | [6]; at 11.0 µM -5% | [6]; at 33.0 µM -14% | [6]; at 100.0 µM 14% | [7]; at 1.2 µM -10% | [7]; at 3.7 µM -8% | [7]; [16] -165% | [7]; at 11.0 µM 2% | [7]; at 33.0 µM 3% | [8]; at 1.2 µM 2% | [8]; at 3.7 µM -3% | [8]; [16] -47% | [8]; at 11.0 µM 8% | [8]; at 33.0 µM 3% | [8]; at 100.0 µM 3% | [9]; at 1.2 µM -3% | [9]; at 3.7 µM 0% | [9]; at 11.0 µM -2% | [9]; at 33.0 µM 1% | [9]; at 100.0 µM 40% | [10]; [16] -63% | [11]; at 1.2 µM -1% | [11]; at 3.7 µM -1% | [11]; at 11.0 µM 0% | [11]; at 33.0 µM -4% | [11]; at 100.0 µM -2% | [12]; [16] -61% | [12]; [17] -2% | [12]; at 50.0 µM 15.3% | [13]; at 1.2 µM -9% | [13]; at 3.7 µM -3% | [13]; [16] -62% | [13]; at 11.0 µM -2% | [13]; at 33.0 µM -1% | [13]; at 100.0 µM 13% | [14]; at 1.2 µM -2% | [14]; at 3.7 µM -1% | [14]; at 11.0 µM -3% | [14]; at 33.0 µM -7% | [14]; at 100.0 µM 24% | [15]; at 1.2 µM 6% | [15]; at 3.7 µM -8% | [15]; at 11.0 µM -4% | [15]; at 33.0 µM -6% | [1]; at 1.2 µM -2% | [1]; at 3.7 µM -3% | [1]; at 11.0 µM -3% | [1]; at 33.0 µM -4% | [1]; at 100.0 µM 43% | [2]; [16] -116% | [3]; at 1.2 µM -4% | [3]; at 3.7 µM -4% | [3]; at 11.0 µM -2% | [3]; at 33.0 µM -3% | [3]; at 100.0 µM 61%
active: [7]; [17] 93% | [7]; at 50.0 µM 81.3% | [7]; at 100.0 µM 90% | [8]; [17] 78% | [8]; at 50.0 µM 83% | [10]; [17] 88% | [10]; at 50.0 µM 81% | [13]; [17] 91% | [13]; at 50.0 µM 80% | [15]; at 100.0 µM 72% | [2]; [17] 94% | [2]; at 50.0 µM 91.8%

CC(O)=NC(Cc1ccc2ccccc2c1)C(O)=NC(Cc1ccc(Cl)cc1)C(O)=NC(Cc1c[nH]c2ccccc12)C(O)=NC(CO)C(O)=NC(Cc1ccc(O)cc1)C(O)=NC(CCCN=C(N)N)C(O)=NC(CC(C)C)C(O)=NC(CCCN=C(N)N)C(=O)N1CCCC1C(O)=NC(C)C(=N)O (centres undefined)
inactive: [6]; at 1.2 µM -3% | [6]; at 3.7 µM -2% | [6]; at 11.0 µM -4% | [6]; at 33.0 µM -5% | [6]; at 100.0 µM 6% | [7]; at 1.2 µM -5% | [7]; at 3.7 µM -2% | [7]; [16] -9% | [7]; at 11.0 µM 1% | [7]; at 33.0 µM 3% | [7]; [17] 16% | [7]; at 50.0 µM 18.1% | [7]; at 100.0 µM 25% | [8]; at 1.2 µM -2% | [8]; at 3.7 µM -3% | [8]; [16] -14% | [8]; at 11.0 µM -4% | [8]; at 33.0 µM -2% | [8]; [17] -6% | [8]; at 50.0 µM 1.1% | [8]; at 100.0 µM 3% | [9]; at 1.2 µM -5% | [9]; at 3.7 µM 1% | [9]; at 11.0 µM 4% | [9]; at 33.0 µM 7% | [9]; at 100.0 µM 24% | [10]; [16] 2% | [10]; [17] 20% | [10]; at 50.0 µM 3% | [11]; at 1.2 µM -4% | [11]; at 3.7 µM 0% | [11]; at 11.0 µM 3% | [11]; at 33.0 µM 19% | [11]; at 100.0 µM 32% | [12]; [16] -5% | [12]; [17] 18% | [12]; at 50.0 µM 12.2% | [13]; at 1.2 µM -2% | [13]; at 3.7 µM -1% | [13]; [16] 39% | [13]; at 11.0 µM -4% | [13]; at 33.0 µM -1% | [13]; [17] 32% | [13]; at 50.0 µM 19.9% | [13]; at 100.0 µM 1% | [15]; at 1.2 µM -7% | [15]; at 3.7 µM -4% | [15]; at 11.0 µM -3% | [15]; at 33.0 µM 3% | [15]; at 100.0 µM 17% | [1]; at 1.2 µM -21% | [1]; at 3.7 µM -18% | [1]; at 11.0 µM -17% | [1]; at 33.0 µM 3% | [1]; at 100.0 µM 44% | [2]; [16] 52% | [2]; at 50.0 µM 58.4% | [3]; at 1.2 µM -6% | [3]; at 3.7 µM -6% | [3]; at 11.0 µM -3% | [3]; at 33.0 µM 1% | [3]; at 100.0 µM 35%
active: [2]; [17] 70%
